Results as given in PubChem BioAssay (Tox21).
Records with an inconclusive call do not appear. Calls of active or inactive are those of the source. Unless noted, the call rests on the fitted dose curve; in most records, active means well fitted curve in the direction sought with a large enough effect in the repeat runs; inconclusive means weak or mixed curves; inactive means no such curve, though single readings can be large; an effect the other way counts as inactive or inconclusive.

Tests used:
[1] = qHTS assay to identify small molecule agonists of the peroxisome proliferator-activated receptor delta (PPARd) signaling pathway - cell viability counter screen (AID 743211); further: nearly all actives have a fitted effect of over 55% in size
Procedure, shortened: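 Tox21 library compounds, delivered in DMSO, were incubated 17 h with PPARd-bla HEK293H cells; cytotoxicity was taken from CellTiter-Glo luminescence read 30 min after reagent addition.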

[2] = biological target: Peroxisome proliferator-activated receptor delta (Homo sapiens) (UniProt Q03181); assay: qHTS assay to identify small molecule agonists of the peroxisome proliferator-activated receptor delta (PPARd) signaling pathway (AID 743212; calls by dose curve)
Procedure, shortened: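 A PPARd-bla HEK293H line with beta-lactamase under an Upstream Activator Sequence is treated with compounds at 37 C. Substrate loading for 2 h at room temperature precedes the fluorescence measurement.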

[3] = qHTS assay to identify small molecule antagonists of the peroxisome proliferator-activated receptor delta (PPARd) signaling pathway - cell viability counter screen (AID 743213); further: nearly all actives have a fitted effect of over 50% in size
Procedure, shortened: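 In this counter screen, HEK293H cells carrying a UAS-beta-lactamase reporter are co-treated with test compounds and 300 nM L165041 (final) for 17 h at 37 C; cell viability is quantified by CellTiter-Glo luminescence.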

[4] = biological target: Peroxisome proliferator-activated receptor delta (Homo sapiens) (UniProt Q03181); assay: qHTS assay to identify small molecule antagonists of the peroxisome proliferator-activated receptor delta (PPARd) signaling pathway (AID 743215; active means well fitted inhibition curve with a large enough effect in the signal ratio in the repeat runs, not every such curve was filed as active; the % refers to the signal ratio;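 further: cells stimulated with agonist L165041 at 300 nM final during compound exposure; series mostly up to about 62 µM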)
Procedure, shortened: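 PPARd UAS-bla HEK293H cells were pre-incubated 5 h at 37 C, then given test compounds in DMSO plus agonist L165041 (300 nM final). After 17 h at 37 C, beta-lactamase FRET substrate was added; fluorescence read after 2 h at room temperature.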

[5] = qHTS assay to identify small molecule antagonists of the farnesoid-X-receptor (FXR) signaling pathway - cell viability counter screen (AID 743221; active means well fitted cell-killing curve with a large enough effect in the repeat runs, not every such curve was filed as active; further: nearly all actives have a fitted effect of over 50% in size)
Procedure, shortened: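 Cytotoxicity is taken from ATP luminescence (CellTiter-Glo, 30 min, room temperature) in FXR-bla HEK 293T cells previously incubated 16 h at 37 C with compound and chenodeoxycholic acid at 50 uM final.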

[6] = qHTS assay to identify small molecule antagonists of the vitamin D receptor (VDR) signaling pathway - cell viability counter screen (AID 743225); further: nearly all actives have a fitted effect of over 50% in size
Procedure, shortened: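 Same-well multiplex: following 16 h treatment of HEK 293T cells carrying a UAS-driven beta-lactamase reporter with compound and agonist (3 nM final), and a 2 h FRET substrate step, CellTiter-Glo was added and luminescence read after 30 min.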

[7] = qHTS assay to identify small molecule agonists of the NFkB signaling pathway (AID 1159509; active means well fitted curve in the direction sought with a large enough effect in the signal ratio in the repeat runs, not every such curve was filed as active; the % refers to the signal ratio; further: series mostly up to about 61 µM)
Procedure, shortened: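 ME-180 NFkB-bla, 2,000 cells/well, overnight plating; cpd pinned in DMSO, 5 h 37 C; B/G FRET substrate 1.5 h RT; ex 405, em 460/530 nm.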

[8] = qHTS assay to identify small molecule agonists of the NFkB signaling pathway - cell viability counter screen (AID 1159515; calls by dose curve; further: series mostly up to about 61 µM; nearly all actives have a fitted effect of over 55% in size)
Procedure, shortened: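 NFkB-bla ME-180 cells, 2,000/well, were plated overnight at 37 C, 5% CO2, then exposed to compounds in DMSO for 5 hr. After the bla FRET read, CellTiter-Glo was added to the same wells; luminescence was read after 30 min at room temperature.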

[9] = qHTS assay to identify small molecule agonists of the endoplasmic reticulum stress response signaling pathway (AID 1159516; active means well fitted activation curve with a large enough effect in the signal ratio in the repeat runs, not every such curve was filed as active; the % refers to the signal ratio)
Procedure, shortened: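 CellSensor ESRE-bla HeLa cells, carrying a beta-lactamase reporter driven by the ER stress response element, were plated overnight and exposed to compounds for 5 hr at 37 C. Reporter activity was read as FRET substrate fluorescence after 2 hr at room temperature.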

[10] = qHTS assay to identify small molecule agonists of the endoplasmic reticulum stress response signaling pathway - cell viability counter screen (AID 1159517; calls by dose curve; further: series mostly up to about 61 µM; nearly all actives have a fitted effect of over 50% in size)
Procedure, shortened: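 CellTiter-Glo was added to wells already read for beta-lactamase FRET, and luminescence was recorded 30 min later. Cells: ESRE-bla HeLa, 1,500 per well, compound exposure 5 hr at 37 C.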

[11] = qHTS assay to identify small molecule antagonists of the retinoid-related orphan receptor gamma (ROR-gamma) signaling pathway - cell viability counter screen (AID 1159520); further: nearly all actives have a fitted effect of over 50% in size
Procedure, shortened: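 Tet-on ROR gamma CHO cells (1,000/well) were plated 4 hr, given compounds in DMSO for 2 hr at 37 C, then induced with 1 uM final doxycycline for 16 hr. Viability was read as ATP by CellTiter-Glo luminescence after 30 min.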

[12] = biological target: Nuclear receptor ROR-gamma (Homo sapiens) (UniProt P51449); assay: qHTS assay to identify small molecule antagonists of the retinoid-related orphan receptor gamma (ROR-gamma) signaling pathway (AID 1159521)
Procedure, shortened: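 Inducible-expression reporter assay: doxycycline (1 uM final) switched on RORγ in CHO cells bearing a ROR response element-luciferase construct, with test compounds present from 2 h beforehand. Decreased luminescence after 16 h defined antagonist activity.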

[13] = qHTS assay to identify small molecule agonists of the AP-1 signaling pathway - cell viability counter screen (AID 1159525; calls by dose curve; further: nearly all actives have a fitted effect of over 55% in size)
Procedure, shortened: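 ME-180 AP-1-bla, 2500 cells/well, Opti-MEM + 0.5% dialyzed FBS; overnight 37 °C; cpd 15-pt titration, 5 h 37 °C; CellTiter-Glo 30 min RT; luminescence read; normalised to TOAB and DMSO controls.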

[14] = qHTS assay to identify small molecule agonists of the AP-1 signaling pathway (AID 1159526; calls by dose curve)
[15] = biological target: Bile acid receptor (Homo sapiens) (UniProt Q96RI1); assay: qHTS assay to identify small molecule antagonists of the farnesoid-X-receptor (FXR) signaling pathway (AID 743217; active means well fitted inhibition curve with a large enough effect in the signal ratio in the repeat runs, not every such curve was filed as active; the % refers to the signal ratio)
Procedure, shortened: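 FXR-UAS-bla HEK 293T cells pre-incubated 5 h at 37 °C, then exposed to compounds with chenodeoxycholic acid (50 uM final) for 16 h at 37 °C. Beta-lactamase reporter read by LiveBLAzer B/G FRET substrate fluorescence after 2 h at room temperature.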

[16] = qHTS assay to identify small molecule agonists of the farnesoid-X-receptor (FXR) signaling pathway - cell viability counter screen (AID 743218); further: nearly all actives have a fitted effect of over 45% in size
Procedure, shortened: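 FXR-UAS-bla HEK 293T cells, plated 5 h at 37 C, were exposed to compounds for 16 h at 37 C. CellTiter-Glo was then added to the same wells as the bla readout; luminescence read after 30 min at room temperature.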

[17] = biological target: Bile acid receptor (Homo sapiens) (UniProt Q96RI1); assay: qHTS assay to identify small molecule agonists of the farnesoid-X-receptor (FXR) signaling pathway (AID 743220; active means well fitted activation curve with a large enough effect in the signal ratio in the repeat runs, not every such curve was filed as active; the % refers to the signal ratio)
Procedure, shortened: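 Beta-lactamase reporter under UAS control in GeneBLAzer FXR HEK 293T cells (5000/well) measured with LiveBLAzer FRET substrate after 2 h at room temperature. Compound exposure lasted 16 h at 37C.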

[18] = biological target: Vitamin D3 receptor (Homo sapiens) (UniProt P11473); assay: qHTS assay to identify small molecule agonists of the vitamin D receptor (VDR) signaling pathway (AID 743222; calls by dose curve)
Procedure, shortened: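 VDR-bla cells were plated 4 h at 37C/5% CO2, then exposed to compounds in DMSO for 16 h. After LiveBLAzer B/G FRET substrate addition and 2 h at room temperature, beta-lactamase reporter fluorescence was read.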

[19] = biological target: Vitamin D3 receptor (Homo sapiens) (UniProt P11473); assay: qHTS assay to identify small molecule antagonists of the vitamin D receptor (VDR) signaling pathway (AID 743223; active means well fitted inhibition curve with a large enough effect in the signal ratio in the repeat runs, not every such curve was filed as active; the % refers to the signal ratio)
Procedure, shortened: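 Quantitative HTS in VDR-bla reporter cells stimulated with 1alpha,25-dihydroxyvitamin D3, 3 nM final. Compound exposure 16 h, 37C, 5% CO2. Read-out: beta-lactamase FRET substrate fluorescence, 2 h RT.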

[20] = qHTS assay to identify small molecule agonists of the vitamin D receptor (VDR) signaling pathway - cell viability counter screen (AID 743224)
Procedure, shortened: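 VDR-bla cells were preincubated 4 h at 37C/5% CO2, then exposed to compounds for 16 h. After the 2 h room-temperature bla FRET read, CellTiter-Glo was added to the same wells and luminescence read after 30 min.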

Measured: Potency

Bile acid receptor (Homo sapiens), sequence (Q96RI1 whole entry, looked up): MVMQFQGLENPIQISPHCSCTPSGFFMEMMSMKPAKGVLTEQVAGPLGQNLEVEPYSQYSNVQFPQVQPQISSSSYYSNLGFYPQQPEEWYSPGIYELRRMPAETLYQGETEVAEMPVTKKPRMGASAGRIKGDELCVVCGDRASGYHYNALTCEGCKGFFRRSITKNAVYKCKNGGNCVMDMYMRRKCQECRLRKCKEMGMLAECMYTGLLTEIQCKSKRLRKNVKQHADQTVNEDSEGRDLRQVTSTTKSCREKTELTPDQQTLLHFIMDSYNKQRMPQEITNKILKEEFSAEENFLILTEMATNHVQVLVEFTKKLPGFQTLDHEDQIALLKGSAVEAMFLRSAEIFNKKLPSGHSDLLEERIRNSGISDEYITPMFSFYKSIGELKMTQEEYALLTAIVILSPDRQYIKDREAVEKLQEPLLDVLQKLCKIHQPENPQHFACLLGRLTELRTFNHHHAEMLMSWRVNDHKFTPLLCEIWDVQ
Vitamin D3 receptor (Homo sapiens), sequence (P11473 whole entry, looked up): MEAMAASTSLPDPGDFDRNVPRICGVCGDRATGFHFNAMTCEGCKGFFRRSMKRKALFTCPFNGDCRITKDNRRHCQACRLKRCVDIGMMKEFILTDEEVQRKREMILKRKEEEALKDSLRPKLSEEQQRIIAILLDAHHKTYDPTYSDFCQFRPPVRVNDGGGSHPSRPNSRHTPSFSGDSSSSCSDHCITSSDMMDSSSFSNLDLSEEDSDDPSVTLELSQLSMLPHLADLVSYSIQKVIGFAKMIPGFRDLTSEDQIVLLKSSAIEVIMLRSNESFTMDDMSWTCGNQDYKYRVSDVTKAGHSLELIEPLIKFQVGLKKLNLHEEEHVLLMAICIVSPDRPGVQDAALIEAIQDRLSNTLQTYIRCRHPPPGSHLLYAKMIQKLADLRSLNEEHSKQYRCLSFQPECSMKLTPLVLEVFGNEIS
Peroxisome proliferator-activated receptor delta (Homo sapiens), sequence (Q03181 whole entry, looked up): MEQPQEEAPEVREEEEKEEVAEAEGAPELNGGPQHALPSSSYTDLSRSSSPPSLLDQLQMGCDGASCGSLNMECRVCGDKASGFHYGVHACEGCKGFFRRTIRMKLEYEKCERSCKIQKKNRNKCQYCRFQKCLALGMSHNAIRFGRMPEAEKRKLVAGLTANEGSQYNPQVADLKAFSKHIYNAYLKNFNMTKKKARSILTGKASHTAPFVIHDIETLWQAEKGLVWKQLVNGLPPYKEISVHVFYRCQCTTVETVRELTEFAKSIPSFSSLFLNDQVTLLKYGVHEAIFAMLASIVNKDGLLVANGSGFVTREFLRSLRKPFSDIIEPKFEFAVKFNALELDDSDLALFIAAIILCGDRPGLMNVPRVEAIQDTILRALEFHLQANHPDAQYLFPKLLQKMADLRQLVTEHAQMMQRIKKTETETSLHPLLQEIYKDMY

OCC(O)[C@@H](O)[C@H](O)[C@H](O)CO[C@H]1O[C@H](CO)[C@@H](O)[C@H](O)[C@H]1O (some centres undefined)
inactive: [1] | [2] | [3] | [4] | [5] | [6] | [7] | [8] | [9] | [10] | [11] | [12] | [13] | [14]

Nc1ccn(C2CO[C@H](CO)O2)c(=O)n1 (some centres undefined)
inactive: [1] | [3] | [15] | [16] | [17] | [5] | [18] | [19] | [20] | [7] | [8] | [9] | [10] | [11] | [12] | [13] | [14]

Oc1ccc2c(c1)OC[C@@H](N1CCC(O)(c3ccc(F)cc3)CC1)[C@H]2O
inactive: [1] | [2] | [4] | [5] | [18] | [20] | [7] | [8] | [9] | [10] | [11] | [12] | [13] | [14]

CCCCCCCCCCCCI
inactive: [1] | [3] | [15] | [16] | [17] | [5] | [18] | [19] | [20] | [6] | [7] | [8] | [9] | [10] | [11] | [12] | [13] | [14]

CNc1ncnc2nc[nH]c12
inactive: [1] | [2] | [4] | [16] | [18] | [20] | [6] | [7] | [8] | [9] | [10] | [11] | [12] | [13] | [14]

C#CC(C)(O)CC(C)C (centres undefined)
inactive: [1] | [2] | [4] | [16] | [5] | [18] | [19] | [20] | [6] | [7] | [8] | [9] | [10] | [11] | [12] | [13] | [14]

CC(C)c1cccc(O)c1
inactive: [1] | [2] | [3] | [16] | [18] | [19] | [7] | [8] | [9] | [10] | [11] | [12] | [13] | [14]

CSc1nc(NC2CC2)nc(NC(C)(C)C)n1
inactive: [1] | [2] | [3] | [5] | [7] | [8] | [9] | [10] | [11] | [12] | [13] | [14]

CCCCOCC(C)OCC(C)O (centres undefined)
inactive: [1] | [2] | [4] | [15] | [16] | [17] | [5] | [18] | [19] | [20] | [6] | [7] | [8] | [9] | [10] | [11] | [12] | [13] | [14]

Cc1ccc(N)cc1[N+](=O)[O-]
inactive: [1] | [2] | [3] | [16] | [5] | [18] | [19] | [20] | [6] | [7] | [8] | [9] | [10] | [11] | [12] | [13] | [14]

C/C=C1\C(=O)C[C@H]2[C@@H]3CCC4=CC(=O)CC[C@]4(C)[C@H]3CC[C@]12C
inactive: [1] | [3] | [5] | [18] | [20] | [6] | [7] | [8] | [9] | [10] | [11] | [12] | [13] | [14]

Cc1cc(C)c(NC(=O)CN(CC(=O)O)CC(=O)O)c(C)c1Br
inactive: [1] | [3] | [5] | [18] | [20] | [6] | [7] | [8] | [9] | [10] | [11] | [12] | [13] | [14]

OC[C@H]1O[C@@H]2O[C@H]3[C@H](O)[C@@H](O)[C@@H](O[C@H]4[C@H](O)[C@@H](O)[C@@H](O[C@H]5[C@H](O)[C@@H](O)[C@@H](O[C@H]6[C@H](O)[C@@H](O)[C@@H](O[C@H]7[C@H](O)[C@@H](O)[C@@H](O[C@H]8[C@H](O)[C@@H](O)[C@@H](O[C@H]9[C@H](O)[C@@H](O)[C@@H](O[C@H]1[C@H](O)[C@H]2O)O[C@@H]9CO)O[C@@H]8CO)O[C@@H]7CO)O[C@@H]6CO)O[C@@H]5CO)O[C@@H]4CO)O[C@@H]3CO
inactive: [1] | [3] | [16] | [5] | [18] | [19] | [6] | [7] | [8] | [9] | [10] | [11] | [12] | [13] | [14]

C#CC(O)C(CC)CCCC (centres undefined)
inactive: [1] | [3] | [16] | [5] | [20] | [6] | [7] | [8] | [9] | [10] | [11] | [12] | [13] | [14]
